Screens from PubChem.
PTAP TSG101 blk: blocks PTAP/TSG101 interaction to inhibit HIV-1 budding; AID 493005; Fluorescence polarization, FITC-PTAP peptide / Tsg101 binding; Potency, µM (series often up to 115 µM), without a hit: top-dose activity change, negative = inhibition, most hits filed as inhibitors; 340,000 tested, under 10 active; Q99816; active means well fitted inhibition curve with a large enough effect in the main read-out, with a control signal flat, not every such curve was filed as active; inconclusive means small, poorly fitted or top-dose-only effect, or effect the other way, or a change in a side signal; inactive means no such curve, though single readings can be large or run the other way; further: % of control where 0% means no effect
Target sequence (Q99816 whole entry, looked up): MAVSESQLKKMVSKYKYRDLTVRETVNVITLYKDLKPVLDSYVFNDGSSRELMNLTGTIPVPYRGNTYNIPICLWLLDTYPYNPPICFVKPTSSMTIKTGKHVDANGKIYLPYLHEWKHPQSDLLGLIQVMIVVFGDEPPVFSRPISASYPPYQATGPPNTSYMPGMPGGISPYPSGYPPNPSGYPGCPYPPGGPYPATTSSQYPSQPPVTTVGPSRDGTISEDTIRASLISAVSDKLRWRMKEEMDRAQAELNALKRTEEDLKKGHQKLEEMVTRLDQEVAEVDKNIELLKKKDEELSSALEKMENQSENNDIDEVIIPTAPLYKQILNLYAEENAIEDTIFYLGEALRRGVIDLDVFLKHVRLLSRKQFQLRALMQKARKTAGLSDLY
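Compounds were pin-transferred onto Tsg101 binding domain (10 uM final) in HEPES pH 7.5 buffer, then FITC-PTAP peptide was added at 50 nM final. After 20 min at RT, polarization reported peptide displacement across a qHTS concentration series.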
KB-V1 cytotox: KB-V1 MDR subline cytotoxicity; actives 3.4% (n = 400,000); AID 1347076; KB-V1 MDR cells viability, CellTiter-Glo, 72 h; Potency, µM (doses to about 46.1 µM), usual class: cytotoxic; further: on the % scale 0 is the no-effect control and ±100 the full control effect; nearly all actives have a fitted effect of over 60% in size
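Drug-selected KB-V1 cells, grown in DMEM lacking phenol red with 10% FBS, receive compound titrations; after three days at 37 degrees C, surviving cell ATP is quantified by CellTiter-Glo luminescence and responses normalized and curve-fitted.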
KB-3-1 tox: kills parental KB-3-1 adenocarcinoma cells | KB-3-1 viability, CellTiter-Glo ATP luminescence, 72 h | Potency, µM (series often up to 46.1 µM), most hits filed as cytotoxic | actives 1.4% (n = 400,000); further: on the % scale 0 is the no-effect control and ±100 the full control effect; nearly all actives have a fitted effect of over 60% in size
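KB-3-1 cells, DMEM (no phenol red) + 10% FBS; compound by pin transfer, 72 h, 37 °C. Readout: CellTiter-Glo luminescence after 10 min. Data normalized, curve-fitted.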
PINK1 modulator: changes PINK1 expression; PINK1 immunofluorescence, high-content cytometry, 24 h; Potency, µM (titrated, usually from 76.6 µM), inactives show at the top dose activation (PINK1 increase), usual class: activators; actives 0.2% (n = 410,000); active means well fitted activation curve with a large enough effect; inconclusive means small, poorly fitted or top-dose-only effect; cell line not stated here; further: % of control where 0% means no effect; nearly all actives have a fitted effect of over 65% in size
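Fluorescence from anti-PINK1 antibody, together with nuclear and cell stains, was scanned on a laser-scanning cytometer. Before staining, stable-line cells were incubated 24 hours with compounds at 5 concentrations; primary antibody 12 h at 10 degrees C.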
MCF10A rerep: DNA re-replication induction in MCF 10a cells | MCF 10A DNA re-replication, Hoechst nuclear intensity, 48 h | Potency, µM (top dose mostly 46.1 µM), without a hit: top-dose activity, positive = re-replication, usual class: activators | actives 2.9% (n = 350,000) | AID 624296; further: % of control where 0% means no effect; nearly all actives have a fitted effect of over 50% in size
SW480 rerep: induces DNA re-replication in SW480 colon adenocarcinoma cells; Potency, µM (series often up to 46.1 µM), for the others: at the top dose re-replication activation, most hits filed as activators; actives 1.8% (n = 340,000); SW480 DNA re-replication, Hoechst DNA content imaging, 48 h; further: % of control where 0% means no effect; nearly all actives have a fitted effect of over 55% in size
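Image-based DNA-content assay: after two days of treatment, nuclei were labelled with the DNA dye Hoechst and imaged, and hits were compounds raising the count of nuclei showing high fluorescence intensity.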
* hit, by the source's call; i = inactive; ? = inconclusive; . = no result shown; [ ] = remark or other dose. Rows were chosen to be rich in hits. Some 6.8% of all compounds tested hit in one or more screens of this group. Unless noted, the call rests on the fitted dose curve; in most records, active means well fitted curve in the direction sought with a large enough effect; inconclusive means small, poorly fitted or top-dose-only effect, or another doubt; inactive means no such curve, though single readings can be large; an effect the other way counts as inactive or inconclusive. Potency means the concentration at half of the fitted maximal effect.

SMILES | PTAP TSG101 blk | KB-V1 cytotox | KB-3-1 tox | PINK1 modulator | MCF10A rerep | SW480 rerep
CC(C)CCNC(=O)c1ccc(CS(=O)(=O)Cc2ccccc2F)o1 | -1% | i | i | 1% | -3% | -3%
O=C1CC(c2ccc3c(c2)OCCO3)Oc2ccc([N+](=O)[O-])cc21 (stereo not drawn) | -5% | ? | ? | -1% | 16µM* | -4%
CCCCCCOC(=O)Nc1ccc(S(=O)(=O)Nc2cccc([N+](=O)[O-])c2)cc1 | -1% | 21µM* | i | 13% | ? | -3%
Cc1nc(Sc2nnnn2C)c2c3c(sc2n1)CCC3 | -3% | 6.5µM* | 3.3µM* | 1% | 1.5µM* | 5.8µM*
C=CCc1c(C)nc(SC)nc1Nc1ccccc1 | -2% | ? | i | -3% | 5% | 1%
Cc1ccc(NS(=O)(=O)c2cc3c(cc2N2CCC2)NC(=O)CC3)cc1C | . | i | i | . | . | .
COC(=O)/C(=N/Nc1ccccc1)N1CCCc2ccccc21 | 0% | 21µM* | ? | 7% | 16% | 15%
COc1cccc(NC(=O)CCc2nnc3n(Cc4ccccc4Cl)c(=O)c4ccccc4n23)c1 | . | . | . | 1% | . | .
Cc1cccn2c(=O)c3cc(C(N)=S)c(=N)n(CCCN4CCOCC4)c3nc12 | -1% | i | i | 0% | ? | 8.2µM*
CN(C)c1ccc(C(CNC(=O)c2ccc(C(C)(C)C)cc2)N2CCOCC2)cc1 (stereo not drawn) | . | i | i | 1% | . | .
COC(=O)CSC1=C(C#N)C(c2cccc(F)c2)CC(=O)N1 (stereo not drawn) | -4% | ? | 16µM* | 4% | ? | ?
COCC(=O)Nc1cc(C(=O)N2CCN(c3ccccc3)C(=O)C2)cc2nc(-c3ccccc3)n(C)c12 | . | . | . | 0% | . | .
COc1ccc(Cl)cc1NC(=O)Cn1cnc2c1c(=O)n(C)c(=O)n2C | . | i | i | -1% | . | .
CC(=O)c1cccc(NC(=O)Cn2nc(-c3ccc(Cl)cc3)ccc2=O)c1 | 0% | ? | i | 2% | 0.58µM* | -52%
Cc1cc(C)c2nc(N3CCCN(C(=O)c4ccco4)CC3)c(C#N)cc2c1 | -6% | i | i | . | ? | -2%
CCOc1cc(/C=C2\C(=O)ON=C2c2ccccc2)ccc1OC | 2% | ? | i | -1% | ? | ?
O=C(NCC1CCCO1)c1ccc([N+](=O)[O-])o1 (stereo not drawn) | -3% | ? | 21µM* | -1% | ? | ?
O=C(COC(=O)Cn1cnc2ccccc21)Nc1ccc2c(c1)C(=O)c1ccccc1C2=O | -1% | i | i | -1% | ? | 6.5µM*
CCOC(=O)[C@]12CCC=C1N(Cc1cccc3ccccc13)C(=O)[C@H](CC(=O)NCCCCc1ccccc1)C2 | . | 16µM* | ? | 0% | . | .
O=C1C=C(c2ccc3cc[nH]c3c2)C[C@@H](c2ccc3c(c2)OCO3)C1 | 1% | i | i | 1% | 21µM* | ?
CC(C)(C)OC(=O)N1CCC(c2c(C(=O)NCCCN3CCc4ccccc4C3)cnn2-c2ccccc2)CC1 | . | i | i | -1% | . | .
CCCCCCSc1cccc(-c2nc3ccccn3c2NCc2ccccc2)c1 | -7% | ? | ? | ? | 21µM* | ?
Cc1ccc(S(=O)(=O)Nc2ccccc2-c2ccccc2)cc1 | -3% | ? | 3.3µM* | 4% | 1.3µM* | 0.82µM*
CC(=O)c1ccc(C(=O)N2CCc3c(cnc(C)c3CNC(=O)c3ccc4c(c3)OCO4)C2)s1 | . | . | . | -1% | . | .
COc1ccc(N(CCOc2ccccc2)S(=O)(=O)c2ccccc2)cc1 | -1% | i | i | 9% | 19% | -3%
SMILES | PTAP TSG101 blk | KB-V1 cytotox | KB-3-1 tox | PINK1 modulator | MCF10A rerep | SW480 rerep
COc1ccc(C(=O)CC(Sc2ccccc2N)c2ccc(OC)cc2)cc1 (stereo not drawn) | . | i | 23µM* | -1% | . | .
COc1cccc(CNC(=O)c2ccc(-c3nc(CSc4ccccc4)c(C)o3)cc2)c1 | . | i | i | 3% | . | .
Cc1ccc(N(C)S(=O)(=O)c2ccc3[nH]c4c(c3c2)CCCC4)cc1 | . | 18µM* | i | ? | . | .
COc1ccc2c(c1)c(CC(=O)NCc1cc([N+](=O)[O-])ccc1O)c(C)n2C(=O)c1ccc(Cl)cc1 | 0% | ? | ? | ? | 23µM* | -2%
CCOc1ccc2oc(=O)cc(CN3CCN(c4ccc(OC)cc4)CC3)c2c1 | . | . | . | 0% | . | .
CCOc1ccc(NC(=O)c2cnn3c2NC(c2cccc(OC)c2)=CC3c2ccccc2)cc1 (stereo not drawn) | . | i | i | 6% | . | .
O=C(c1ccncc1)N1CCC2(CCCN(c3ccccc3)C2)CC1 | . | . | . | -1% | . | .
COC(=O)c1cc(=O)n(-c2ccc(F)cc2)c(=Nc2ccc(F)cc2)s1 | -1% | ? | ? | -1% | 5.2µM* | ?
CNC(=O)C1CCC(Cn2c(=O)c3sccc3n(CC(=O)Nc3cc(C)cc(C)c3)c2=O)CC1 (stereo not drawn) | . | ? | i | 1% | . | .
Cc1ccc(Nc2cc(C)nc3nncn23)c(C)c1 | . | i | i | -2% | . | .
COc1ccc(-c2oc3cccnc3c2C#CC2(O)CCCCC2)cc1 | -5% | i | i | -1% | 18µM* | 27%
CCCn1c(N)c(C(=O)CSc2nnc(-c3ccco3)n2Cc2ccccc2)c(=O)[nH]c1=O | -3% | i | ? | -2% | 13% | -1%
Cc1nc2c(C(=O)N(C)Cc3ccccc3)c[nH]n2c(=O)c1Cc1ccc(Cl)cc1 | . | i | ? | 9% | . | .
CCSc1ncc(Cl)c(C(=O)N2CCN(c3ccccc3OC)CC2)n1 | . | 3.7µM* | 6.5µM* | 16% | . | .
CCC(C)(C)NC(=O)C(c1cccn1C)N(Cc1ccccc1)C(=O)Cn1nnc2ccccc21 (stereo not drawn) | -2% | 2.6µM* | i | 1% | 6% | -4%
O=C(CSc1nnc(-c2ccccn2)n1Cc1ccco1)c1ccccc1 | -2% | ? | i | -2% | 7% | -6%
CCCCNc1nc2c(S(=O)(=O)c3ccc(Br)cc3)nnn2c2ccsc12 | . | i | i | 2% | . | .
